High-throughput results: PubChem, several laboratories
The list is not random: actives were taken first. Their share in the collection is about 2.9%.
GRK2 aptamer HTS: blocks RNA aptamer binding to human GRK2 | 330,000 tested, 0.59% active | AID 488847 | inhibition of aptamer binding, % at 10 µM | P25098 | bead flow cytometry, FAM-aptamer displacement from GRK2;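 active means inhibition of aptamer binding above 40%, roughly 3 SD of noise, on plates passing a quality check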;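 further: median bead fluorescence of bound FAM aptamer so fluorescent compounds give negative values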
Target sequence (P25098 whole entry, looked up): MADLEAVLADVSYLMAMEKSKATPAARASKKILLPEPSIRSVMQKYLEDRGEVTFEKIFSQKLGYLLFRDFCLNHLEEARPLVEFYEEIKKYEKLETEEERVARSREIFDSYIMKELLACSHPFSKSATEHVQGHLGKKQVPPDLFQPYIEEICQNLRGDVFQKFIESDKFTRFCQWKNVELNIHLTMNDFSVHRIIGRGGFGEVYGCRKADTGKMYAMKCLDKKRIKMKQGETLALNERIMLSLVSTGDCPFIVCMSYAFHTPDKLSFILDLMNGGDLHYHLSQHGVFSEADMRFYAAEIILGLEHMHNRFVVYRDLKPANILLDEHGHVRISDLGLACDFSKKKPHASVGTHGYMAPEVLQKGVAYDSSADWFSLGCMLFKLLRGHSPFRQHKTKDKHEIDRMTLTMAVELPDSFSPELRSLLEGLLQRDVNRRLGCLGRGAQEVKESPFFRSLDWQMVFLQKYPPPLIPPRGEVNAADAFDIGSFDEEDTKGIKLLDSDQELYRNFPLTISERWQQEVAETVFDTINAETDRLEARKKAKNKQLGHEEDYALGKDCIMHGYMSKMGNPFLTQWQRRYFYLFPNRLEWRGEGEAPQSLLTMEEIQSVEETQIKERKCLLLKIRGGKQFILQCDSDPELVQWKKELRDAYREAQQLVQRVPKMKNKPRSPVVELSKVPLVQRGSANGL
Granule exo inh: lytic granule exocytosis inhibition; 360,000 tested, 0.66% active; inhibition, % at 10 µM; AID 651702; TALL-104 LAMP-1 surface exposure, flow cytometry; cells stimulated with thapsigargin and PMA;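 active means inhibition above about 55%, limit read from the data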
PP1 counter: counter-screen for PP5 inhibitors: inhibitors of human PP1-alpha | purified PP1alpha, OMFP fluorescence | inhibition, % at 6.7 µM | 320,000 tested, 0.9% active;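 active means inhibition above the mean inhibition of all tested compounds plus 3 SD, computed separately for each screening campaign, cut at about 15% in these data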
NadD inh: blocks S. aureus nicotinate mononucleotide adenylyltransferase; purified NadD enzyme, colorimetric absorbance read-out; inhibition, % at 20 µM; 360,000 tested, 0.78% active; AID 602399; in the data active means inhibition above about 26%
B2AR ag: human beta-2 adrenergic receptor agonism by FAP; 340,000 tested, 0.43% active; response, % (no concentration beside the values); Am2.2-beta2AR cells, FAP receptor internalization, flow cytometry; P07550;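 active means response above a set limit, near 3 SD of response in nonfluorescent compounds, cut at about 42% in these data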
Exocytosis CP01: lytic granule exocytosis inhibition; inhibition, % at 10 µM; AID 651954; 1,500 tested, 11% active; TALL-104 cells, LAMP-1 externalization, flow cytometry; stimulated with PMA plus thapsigargin; shares compounds with Granule exo inh; in the data active means inhibition above about 60%;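 further: 0% = stimulated vehicle wells and 100% = unstimulated wells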
Numbers without * were called inactive; nt = not tested or not shown.

SMILES | GRK2 aptamer HTS | Granule exo inh | PP1 counter | NadD inh | B2AR ag | Exocytosis CP01
O=C(Nc1nc(-c2ccccc2)cs1)c1ccc2c(=O)n3c(nc2c1)CCCCC3 | 0 | 97* | 7 | 14 | 18 | 68*
O=C(Nc1cnn(Cc2ccccc2)c1)NC12CC3CC(CC(C3)C1)C2 | 4 | 1 | 0 | 0 | -2 | nt
Cc1cc(F)ccc1-c1cc(C(=O)Nc2ccccc2)[nH]n1 | nt | -2 | nt | -6 | nt | nt
OCC1(Cc2ccccc2Cl)CCN(C/C=C/c2ccccc2)CC1 | 0 | -3 | -4 | -8 | -2 | nt
CCCCc1ccc(/C(C)=N/Nc2cc(N3CCOCC3)nc(C)n2)cc1 | 0 | 0 | -1 | -9 | 12 | nt
O=C(CCCN1C(=O)/C(=C/c2ccc(F)cc2)SC1=S)Nc1ccc(C(=O)O)cc1 | nt | -6 | nt | -2 | nt | nt
Cc1nn(C)cc1S(=O)(=O)NCc1ccccc1Cl | 0 | 3 | -5 | -2 | 0 | nt
CN(C(=O)COC(=O)C1CCN(S(=O)(=O)c2ccc3c(c2)OCCO3)CC1)c1ccccc1 | 1 | 7 | -4 | -6 | 8 | nt
COc1ccccc1-c1cc(C(F)(F)F)nc(N2CCCCC2)n1 | 2 | 2 | -1 | 4 | 3 | nt
CC(=O)N1CCN(S(=O)(=O)c2cccc(C(=O)NCCC3=CCCCC3)c2)CC1 | 0 | 67* | -6 | 1 | -6 | -10
COc1cc(C(C)=O)ccc1OCC(=O)NCC(c1ccc(F)cc1)N1CCOCC1 (centres undefined) | 0 | 62* | nt | 1 | -1 | -5
O=C(c1cccc(C(F)(F)F)c1)N1CCC2(CC1)NCCc1[nH]cnc12 | 5 | 2 | 0 | -8 | -1 | nt
CC1(C(=O)OCC(=O)Nc2nc(-c3ccc(F)c(F)c3)cs2)CC1(Cl)Cl (centres undefined) | 0 | 92* | 1 | -6 | 23 | 101*
N#CC1=C(Nc2ccccc2Cl)SC2(CCCC2)NC1=O | nt | 38 | nt | 9 | nt | nt
COc1ccc2noc3c2c1C(=O)c1ccccc1-3 | 12 | 88* | -69 | 0 | -555 | 23
Cc1ccc(S(=O)(=O)N=Nc2c(O)[nH]c3ccccc23)cc1 | 0 | 1 | 0 | -1 | 3 | nt
CC(C)n1ncc2c(C(=O)NCCc3ccc(S(N)(=O)=O)cc3)cc(C3CC3)nc21 | nt | 0 | nt | 1 | 5 | nt
COc1cc(C(=O)Nc2ccc(S(=O)(=O)N3CCOCC3)cc2)c([N+](=O)[O-])cc1OC | 1 | 74* | -3 | 0 | -1 | -4
Cc1ccccc1C(=O)N1CCN(c2ncccn2)CC1 | 0 | 0 | 2 | -6 | 0 | nt
CN(C)/C=N/C(=S)Nc1ccccc1Cl | 3 | -2 | 0 | 5 | 5 | nt
Cc1ccc(NC(=O)CCCCCN2C(=O)[C@@H]3Cc4ccccc4CN3C2=O)cc1 | 0 | 0 | -1 | -6 | -7 | nt
COc1ccc(-c2cc([C@H]3[C@H]4C=CC[C@@H](C)[C@@H]4C(=O)N3Cc3ccccc3)ccc2F)cc1 | 2 | 57* | 4 | 2 | 27 | -14
O=C(NCCc1ccc(Cl)cc1)C1CCN(c2ncccn2)CC1 | 0 | 0 | -2 | 5 | -9 | nt
CCNc1nc(-c2sc(NC(=O)C(C)(C)C)nc2C)c(-n2cc(-c3ccccc3)nn2)s1 | nt | 79* | nt | 11 | nt | 58
CN(C)S(=O)(=O)c1cccc(NC(=O)COc2ccc(C(=O)c3ccccc3)cc2)c1 | 0 | 58* | 2 | -8 | -4 | 2
SMILES | GRK2 aptamer HTS | Granule exo inh | PP1 counter | NadD inh | B2AR ag | Exocytosis CP01
CSc1nncc(/C(C)=N/O)n1 | 1 | -2 | -2 | -2 | -7 | nt
CCOc1ccc(N(CC(=O)NCCc2ccc(C)cc2)S(=O)(=O)c2c(C)noc2C)cc1 | 0 | 79* | 1 | -11 | -1 | -3
CCOC(=O)c1ccc(NC(=O)CN2C(=O)CSC(C)C2=O)cc1 (centres undefined) | 3 | -1 | -1 | -4 | -3 | nt
Cc1oc(-c2ccccc2)cc1C(=O)NC1CCN(Cc2ccccc2)CC1 | 0 | 67* | -3 | 1 | 1 | -7
Cc1ccc(S(=O)(=O)NC(Cc2ccccc2)C(=O)NN)cc1 (centres undefined) | 0 | -3 | 1 | 4 | 1 | nt
COc1ccc(CCN2CCCC(CN(C)Cc3cc(Cl)c(O)c(OC)c3)C2)cc1 (centres undefined) | 0 | 56* | nt | -3 | -1 | -11
Cc1cccc(N=Nc2c(C)c(C#N)c(O)[nH]c2=O)c1 | 0 | 2 | -2 | 8 | -7 | nt
